From PubChem
The list is not random: actives were taken first. Their share in the collection is about 8.2%.
KB-V1 cytotox – qHTS assay for MDR1-selective chemotherapeutics: Primary screen using the drug-selected MDR subline cells KB-V1. Potency, µM (titrated, usually from 46.1 µM), hits mostly cytotoxic. KB-V1 MDR cells viability, CellTiter-Glo, 72 h. 3.4% of 400,000 active. AID 1347076, 2019; note: % is set by controls: 0 for no effect and ±100 for the full control effect; nearly all actives have a fitted effect of over 60% in size
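KB-V1 MDR subline cells in DMEM (phenol-red free, 10% FBS) exposed to compounds in qHTS concentration series for 72 h at 37 degrees C. Viability read by CellTiter-Glo luminescence; concentration-effect curves fitted after normalization and correction.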
SW480 rerep – A quantitative high throughput screen for small molecules that induce DNA re-replication in SW480 colon adenocarcinoma cells. SW480 DNA re-replication, Hoechst DNA content imaging, 48 h. Potency, µM (series often up to 46.1 µM), for the others: at the highest dose re-replication activation, most hits filed as activators. 1.8% of 340,000 active. AID 624297, 2012; note: % of control where 0% means no effect; nearly all actives have a fitted effect of over 55% in size
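First, 250 cells per well were seeded. Next, compound or vehicle (23 nL) was pinned in, plates sat 48 hr at 37 C. Finally Hoechst was added for 40 min before fluorescence scanning.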
MCF10A rereplic – A quantitative high throughput screen for small molecules that induce DNA re-replication in MCF 10a normal breast cells. MCF 10A DNA re-replication, Hoechst nuclear intensity, 48 h. Potency, µM (top dose mostly 46.1 µM), without a hit: top-dose activity, positive = re-replication, usual class: activators. 2.9% of 350,000 active; note: % of control where 0% means no effect; nearly all actives have a fitted effect of over 50% in size
ELG1 repair inh – qHTS screen for small molecules that inhibit ELG1-dependent DNA repair in human embryonic kidney (HEK293T) cells expressing luciferase-tagged ELG1; AID 504467, 2011; 2.3% of 330,000 active; Potency, µM (titrated, usually from 46.1 µM), for inactives: at the top dose activity change, negative = inhibition, most hits filed as inhibitors; HEK293T ELG1-luciferase reporter, luminescence, 16 h; DNA damage induced by 5-fluorouridine; note: % is set by controls: 0 for no effect and ±100 for the full control effect; nearly all actives have a fitted effect of over 55% in size
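5-Fluorouridine DNA damage + compound/DMSO, 2,000 cells/well, 16 h, 37 °C/5% CO2. ONE-Glo, 30 min RT, luminescence. Readout = decrease in reporter signal.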
KB-3-1 cytotox – qHTS assay for MDR1-selective chemotherapeutics: Primary screen using the parental adenocarcinoma cell KB-3-1; KB-3-1 viability, CellTiter-Glo ATP luminescence, 72 h; Potency, µM (highest dose often 46.1 µM), most hits filed as cytotoxic; 1.4% of 400,000 active; note: % is set by controls: 0 for no effect and ±100 for the full control effect; nearly all actives have a fitted effect of over 60% in size
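Cells are dispensed, compounds pinned in, plates held at 37 °C for 72 h, then CellTiter-Glo is added and luminescence read after 10 minutes. Cell line: parental KB-3-1 in phenol-red-free DMEM, 10% FBS.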
* hit, by the source's call; ! = not active in a repeat; [ ] = remark or other dose. Calls come from the whole dose curve; as a rule, active = well fitted curve in the direction sought with a large enough effect; inconclusive = small, poorly fitted or top-dose-only effect, or another doubt; inactive = no such curve, though single readings can be large; an effect the other way counts as inactive or inconclusive. Potency is the fitted concentration of half-maximal effect.

For COC1=CC(=O)[C@]2(C=C1OC)OC[C@@H]1Oc3c(ccc4c3C=CC(C)(C)O4)C(=O)[C@@H]12 the results were KB-V1 cytotox inconclusive, SW480 rerep 6%[9.22 µM], MCF10A rereplic -7%, ELG1 repair inh 1.2µM* and KB-3-1 cytotox inactive.
Cc1ccc(-n2c(/C=C/c3cc(Br)cs3)nc3ccccc3c2=O)cc1 was read as KB-V1 cytotox inactive and KB-3-1 cytotox inactive.
For COc1ccc(C)cc1NC(=O)N(Cc1ccc2c(c1)OCO2)C1CCN(Cc2ccccc2)CC1 the results were KB-V1 cytotox inactive and KB-3-1 cytotox inactive.
Screening Cc1cccc(-n2c(/C=C/c3cn(C)c4ccccc34)nc3ccccc3c2=O)c1 returned KB-V1 cytotox inactive and KB-3-1 cytotox inactive.
Cc1cc2c(C(C)C)c(O)c(O)c(C=O)c2c(O)c1-c1c(C)cc2c(C(C)C)c(O)c(O)c(C=O)c2c1O was read as KB-V1 cytotox inconclusive, SW480 rerep 13µM*!, MCF10A rereplic inconclusive, ELG1 repair inh -5% and KB-3-1 cytotox 1.5µM*.
For COc1cc2c(c(OC)c1OC)-c1ccc(O)cc1C(NC(C)=O)CC2 (centres undefined) the results were KB-V1 cytotox inconclusive, SW480 rerep 0.058µM*, MCF10A rereplic 0.058µM* and KB-3-1 cytotox inconclusive.
Screening C[C@H]1[C@H](OC(=O)CCC(=O)NCc2ccc(C(=O)O)cc2)O[C@@H]2O[C@@]3(C)CC[C@H]4[C@H](C)CC[C@@H]1C24OO3 returned KB-V1 cytotox 15µM*, SW480 rerep inconclusive, MCF10A rereplic inconclusive, ELG1 repair inh inconclusive and KB-3-1 cytotox 8.2µM*.
COCCCNC(=O)c1c(N)n(Cc2ccco2)c2nc3ccccc3nc12 was read as KB-V1 cytotox inactive, SW480 rerep 9.2µM*, MCF10A rereplic 12µM*, ELG1 repair inh inconclusive and KB-3-1 cytotox inactive.
CCN(CC)CCN1C(=O)CN=C(c2ccccc2F)c2cc(Cl)ccc21 was read as SW480 rerep 3% and MCF10A rereplic 14%.
`COc1ccc(S(=O)(=O)Nc2cc([N+](=O)[O-])ccc2OC)cc1` gave KB-V1 cytotox 18µM*, SW480 rerep inconclusive, MCF10A rereplic inconclusive, ELG1 repair inh inconclusive and KB-3-1 cytotox inconclusive.
For COC(=O)C1=C(c2ccc(F)cc2F)C[C@@H]2CC[C@H]1N2C(=O)N1CCC(O)(c2ccc(Cl)cc2)CC1 the results were KB-V1 cytotox inactive, SW480 rerep -1%, MCF10A rereplic 7.3µM*, ELG1 repair inh inconclusive and KB-3-1 cytotox inconclusive.
Screening C[C@@]12C(=O)N(Cc3ccco3)CC(=O)N1[C@H]1c3ccccc3OC[C@@H]1[C@@H]2c1ccccc1 returned KB-V1 cytotox inactive, SW480 rerep -1%, MCF10A rereplic -15%, ELG1 repair inh -9% and KB-3-1 cytotox inactive.
For Cc1c(NS(=O)(=O)c2ccccc2)ccc([N+](=O)[O-])c1Cl the results were KB-V1 cytotox inconclusive, SW480 rerep 3%, MCF10A rereplic 21µM* and KB-3-1 cytotox inconclusive.
O=C1NC(=O)N(Cc2ccccc2)C(=O)/C1=C\c1ccco1 was read as KB-V1 cytotox inactive, SW480 rerep 12%, MCF10A rereplic 16%, ELG1 repair inh 12% and KB-3-1 cytotox inactive.
For CCNc1cc(N2CCN(C)CC2)ccc1[N+](=O)[O-] the results were KB-V1 cytotox inactive, SW480 rerep -45%[1.84 µM], MCF10A rereplic -24%, ELG1 repair inh -8% and KB-3-1 cytotox inactive.
For O=C(CCC1CCCC1)c1c(O)c2ccccc2oc1=O the results were KB-V1 cytotox inactive, SW480 rerep -8%, MCF10A rereplic 18µM*, ELG1 repair inh 18% and KB-3-1 cytotox inconclusive.
Cc1ccc(-c2cc(-c3ccc(C)cc3)[n+](-c3ccc(C(=O)[O-])cc3)c(-c3ccc(C)cc3)c2)cc1 was read as KB-V1 cytotox inactive, SW480 rerep -3%, MCF10A rereplic inconclusive, ELG1 repair inh inconclusive and KB-3-1 cytotox inactive.
